Experimental data as given in article PMC7862700, “An all-to-all approach to the identification of sequence-specific readers for epigenetic DNA modifications on cytosine”.

Legend:
Test in all cases: DAPPL (digital affinity profiling via proximity ligation, sequencing); 10 mM Tris-HCl pH 7.5, 50 mM NaCl, 1 mM DTT, 4% glycerol, room temperature, 30 min; GST-TFs on glutathione beads, 16-mer random dsDNA library, 0.1% formaldehyde crosslink after washing; high values mean tight binding
Conditions in all cases: protein: recombinant; tags: N-terminal GST; dsDNA, one strand shown
[1] = target: T1, ELK1 (Homo sapiens, UniProt P19419 1-428)
T1 sequence: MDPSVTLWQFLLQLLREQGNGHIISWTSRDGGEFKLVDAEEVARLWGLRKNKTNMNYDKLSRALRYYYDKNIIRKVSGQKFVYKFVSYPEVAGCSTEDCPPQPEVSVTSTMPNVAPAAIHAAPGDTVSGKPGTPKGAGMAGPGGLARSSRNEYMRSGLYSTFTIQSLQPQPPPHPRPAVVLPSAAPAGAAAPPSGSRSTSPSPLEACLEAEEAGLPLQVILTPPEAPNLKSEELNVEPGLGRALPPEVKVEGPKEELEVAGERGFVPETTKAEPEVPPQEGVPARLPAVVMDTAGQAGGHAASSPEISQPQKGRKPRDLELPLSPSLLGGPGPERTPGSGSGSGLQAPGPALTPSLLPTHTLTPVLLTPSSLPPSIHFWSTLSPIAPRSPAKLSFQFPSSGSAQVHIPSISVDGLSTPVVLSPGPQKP
Outline: (§1)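 Sequencing on an Illumina NextSeq500 followed washing, crosslinking with 0.1% formaldehyde, proximity ligation (BsaI/T4 ligase, 1 h, 37 °C) and PCR amplification of pools that had been incubated for 30 min at room temperature with 200 nmole of a random double-stranded 16-mer DNA library in Tris/NaCl/DTT/glycerol buffer. Each pool held DNA-barcoded human transcription factors, expressed in yeast as GST fusions and captured on glutathione beads, plus a tag-only sample. Binding signal is a hexamer's read frequency for a factor divided by its frequency in the tag-only sample.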

[2] = target: T2, ERG (Homo sapiens, UniProt P11308 1-479)
T2 sequence: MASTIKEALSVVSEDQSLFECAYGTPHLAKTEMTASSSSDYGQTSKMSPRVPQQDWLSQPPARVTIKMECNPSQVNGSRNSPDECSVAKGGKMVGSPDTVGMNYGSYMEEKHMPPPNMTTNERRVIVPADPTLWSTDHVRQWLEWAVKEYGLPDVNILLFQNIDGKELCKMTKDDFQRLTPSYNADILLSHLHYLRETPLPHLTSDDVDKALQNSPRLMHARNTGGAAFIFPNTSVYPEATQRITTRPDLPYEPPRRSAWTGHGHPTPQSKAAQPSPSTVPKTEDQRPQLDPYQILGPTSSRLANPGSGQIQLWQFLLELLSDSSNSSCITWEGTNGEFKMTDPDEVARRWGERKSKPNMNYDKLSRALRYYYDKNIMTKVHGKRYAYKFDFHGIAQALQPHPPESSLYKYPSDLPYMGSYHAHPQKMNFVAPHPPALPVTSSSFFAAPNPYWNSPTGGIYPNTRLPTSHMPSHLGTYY
Outline: as §1

[3] = target: T3, ELK4 (Homo sapiens, UniProt P28324-2 1-405)
T3 sequence: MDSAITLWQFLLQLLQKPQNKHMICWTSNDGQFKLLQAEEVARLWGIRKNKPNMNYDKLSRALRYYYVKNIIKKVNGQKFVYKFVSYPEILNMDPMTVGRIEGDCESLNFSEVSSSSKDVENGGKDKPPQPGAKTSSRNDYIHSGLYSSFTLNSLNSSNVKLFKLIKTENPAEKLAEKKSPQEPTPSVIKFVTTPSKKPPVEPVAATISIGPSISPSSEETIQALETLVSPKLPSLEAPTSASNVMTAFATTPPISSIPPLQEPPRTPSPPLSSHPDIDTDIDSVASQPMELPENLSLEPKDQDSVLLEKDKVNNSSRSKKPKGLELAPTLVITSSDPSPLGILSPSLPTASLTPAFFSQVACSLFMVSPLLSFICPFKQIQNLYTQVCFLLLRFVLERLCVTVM
Outline: as §1

[4] = target: T4, ELF3 (Homo sapiens, UniProt P78545 1-371)
T4 sequence: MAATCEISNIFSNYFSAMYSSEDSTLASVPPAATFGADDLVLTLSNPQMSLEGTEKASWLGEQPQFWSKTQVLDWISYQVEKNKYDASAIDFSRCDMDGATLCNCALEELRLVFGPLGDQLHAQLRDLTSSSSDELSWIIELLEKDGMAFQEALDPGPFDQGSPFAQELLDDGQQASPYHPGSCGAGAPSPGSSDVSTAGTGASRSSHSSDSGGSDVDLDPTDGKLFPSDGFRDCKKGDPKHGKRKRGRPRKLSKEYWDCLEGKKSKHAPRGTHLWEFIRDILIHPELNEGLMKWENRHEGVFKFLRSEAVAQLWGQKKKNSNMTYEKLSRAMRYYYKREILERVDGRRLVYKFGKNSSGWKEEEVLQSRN
Outline: as §1

[5] = target: CRX (Homo sapiens, UniProt O43186 1-299)
CRX, sequence (O43186 whole entry): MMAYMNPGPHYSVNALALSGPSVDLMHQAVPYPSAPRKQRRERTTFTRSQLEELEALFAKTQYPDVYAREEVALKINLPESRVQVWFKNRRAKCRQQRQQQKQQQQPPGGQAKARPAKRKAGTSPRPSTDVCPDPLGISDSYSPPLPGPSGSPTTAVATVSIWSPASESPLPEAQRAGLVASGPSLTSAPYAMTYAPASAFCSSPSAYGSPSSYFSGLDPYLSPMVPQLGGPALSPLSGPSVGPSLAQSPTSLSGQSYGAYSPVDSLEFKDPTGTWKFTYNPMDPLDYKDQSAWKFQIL
Outline: as §1

[6] = target: ETV1 (Homo sapiens, UniProt P50549 1-477)
ETV1, sequence (P50549 whole entry): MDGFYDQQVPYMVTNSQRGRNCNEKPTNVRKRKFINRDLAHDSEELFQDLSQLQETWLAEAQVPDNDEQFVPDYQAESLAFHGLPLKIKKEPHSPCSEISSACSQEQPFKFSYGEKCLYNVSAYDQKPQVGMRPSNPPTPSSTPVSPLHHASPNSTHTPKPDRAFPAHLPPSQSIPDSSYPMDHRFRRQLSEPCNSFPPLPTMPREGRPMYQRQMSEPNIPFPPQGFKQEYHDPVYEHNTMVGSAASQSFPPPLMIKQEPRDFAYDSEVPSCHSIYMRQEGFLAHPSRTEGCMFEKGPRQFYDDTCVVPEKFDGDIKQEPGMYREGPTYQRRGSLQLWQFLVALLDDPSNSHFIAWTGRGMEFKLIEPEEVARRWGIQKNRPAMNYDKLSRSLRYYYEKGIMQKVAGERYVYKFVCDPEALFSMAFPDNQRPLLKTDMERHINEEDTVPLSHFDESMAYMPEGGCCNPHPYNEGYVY
Outline: as §1

[7] = target: T5, ERF (Homo sapiens, UniProt P50548 1-548)
T5 sequence: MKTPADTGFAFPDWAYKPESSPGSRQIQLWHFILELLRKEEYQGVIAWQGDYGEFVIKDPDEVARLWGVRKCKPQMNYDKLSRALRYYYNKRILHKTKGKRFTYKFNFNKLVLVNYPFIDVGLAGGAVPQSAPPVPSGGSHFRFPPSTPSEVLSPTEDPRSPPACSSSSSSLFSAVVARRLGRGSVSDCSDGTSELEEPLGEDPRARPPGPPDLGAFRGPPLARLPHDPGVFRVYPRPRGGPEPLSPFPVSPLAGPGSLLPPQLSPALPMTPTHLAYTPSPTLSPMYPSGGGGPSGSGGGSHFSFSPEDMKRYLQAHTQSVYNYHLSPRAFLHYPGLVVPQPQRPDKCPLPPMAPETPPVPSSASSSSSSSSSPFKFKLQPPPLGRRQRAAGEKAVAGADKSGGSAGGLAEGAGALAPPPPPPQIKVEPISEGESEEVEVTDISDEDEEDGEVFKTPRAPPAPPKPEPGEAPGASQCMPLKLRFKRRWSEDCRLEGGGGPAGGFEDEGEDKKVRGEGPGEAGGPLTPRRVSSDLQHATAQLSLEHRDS
Outline: as §1

[8] = target: T6, SPDEF (Homo sapiens, UniProt O95238 1-335)
T6 sequence: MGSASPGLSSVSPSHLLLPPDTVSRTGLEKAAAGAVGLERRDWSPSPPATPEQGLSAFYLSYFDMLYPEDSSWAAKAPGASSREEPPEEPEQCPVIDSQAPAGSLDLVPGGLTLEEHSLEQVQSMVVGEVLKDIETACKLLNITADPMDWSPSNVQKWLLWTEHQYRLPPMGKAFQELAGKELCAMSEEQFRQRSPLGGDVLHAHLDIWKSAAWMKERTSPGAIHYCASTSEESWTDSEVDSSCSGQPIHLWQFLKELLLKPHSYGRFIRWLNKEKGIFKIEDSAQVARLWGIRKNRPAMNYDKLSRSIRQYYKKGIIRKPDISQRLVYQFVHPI
Outline: as §1

[9] = target: T7, ETV3 (Homo sapiens, UniProt P41162-2 1-143)
T7 sequence: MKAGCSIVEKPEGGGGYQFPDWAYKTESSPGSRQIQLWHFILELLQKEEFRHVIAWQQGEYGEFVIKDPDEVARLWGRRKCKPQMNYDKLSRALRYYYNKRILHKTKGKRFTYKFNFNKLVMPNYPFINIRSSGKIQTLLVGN
Outline: as §1

[10] = target: T8, GABPA (Homo sapiens, UniProt Q06546 1-454)
T8 sequence: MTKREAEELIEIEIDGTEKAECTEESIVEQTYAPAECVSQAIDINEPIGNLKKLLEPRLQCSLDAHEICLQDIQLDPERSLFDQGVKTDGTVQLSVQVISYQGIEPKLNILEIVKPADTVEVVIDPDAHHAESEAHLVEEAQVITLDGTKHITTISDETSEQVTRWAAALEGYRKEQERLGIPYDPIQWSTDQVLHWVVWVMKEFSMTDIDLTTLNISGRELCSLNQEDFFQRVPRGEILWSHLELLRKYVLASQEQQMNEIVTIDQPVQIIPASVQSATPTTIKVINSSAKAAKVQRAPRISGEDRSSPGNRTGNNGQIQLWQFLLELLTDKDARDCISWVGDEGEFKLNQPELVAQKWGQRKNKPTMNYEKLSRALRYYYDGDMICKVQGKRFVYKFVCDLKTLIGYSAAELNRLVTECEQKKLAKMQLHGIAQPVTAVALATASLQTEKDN
Outline: as §1

[11] = target: ELF1 (Homo sapiens, UniProt P32519 1-619)
ELF1, sequence (P32519 whole entry): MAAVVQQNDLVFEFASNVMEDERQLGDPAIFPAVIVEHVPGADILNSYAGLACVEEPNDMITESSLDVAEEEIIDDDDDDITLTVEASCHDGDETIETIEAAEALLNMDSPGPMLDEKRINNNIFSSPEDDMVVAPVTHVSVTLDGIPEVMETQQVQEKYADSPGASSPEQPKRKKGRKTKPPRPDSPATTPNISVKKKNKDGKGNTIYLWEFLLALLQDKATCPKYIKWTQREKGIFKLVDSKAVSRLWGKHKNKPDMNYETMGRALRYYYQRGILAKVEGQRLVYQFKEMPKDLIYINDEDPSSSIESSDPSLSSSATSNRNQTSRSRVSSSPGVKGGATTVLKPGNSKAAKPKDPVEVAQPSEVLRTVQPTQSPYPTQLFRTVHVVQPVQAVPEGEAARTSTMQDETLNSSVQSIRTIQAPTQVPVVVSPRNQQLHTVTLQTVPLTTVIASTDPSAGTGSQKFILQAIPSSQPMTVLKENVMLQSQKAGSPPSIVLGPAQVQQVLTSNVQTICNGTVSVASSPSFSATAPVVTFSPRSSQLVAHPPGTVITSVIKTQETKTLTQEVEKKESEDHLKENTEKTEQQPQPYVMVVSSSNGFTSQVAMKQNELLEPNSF
Outline: as §1

[12] = target: SPI1 (Homo sapiens, UniProt P17947 1-270)
Outline: as §1

[13] = target: ELF4 (Homo sapiens, UniProt Q99607 1-663)
ELF4, sequence (Q99607 whole entry): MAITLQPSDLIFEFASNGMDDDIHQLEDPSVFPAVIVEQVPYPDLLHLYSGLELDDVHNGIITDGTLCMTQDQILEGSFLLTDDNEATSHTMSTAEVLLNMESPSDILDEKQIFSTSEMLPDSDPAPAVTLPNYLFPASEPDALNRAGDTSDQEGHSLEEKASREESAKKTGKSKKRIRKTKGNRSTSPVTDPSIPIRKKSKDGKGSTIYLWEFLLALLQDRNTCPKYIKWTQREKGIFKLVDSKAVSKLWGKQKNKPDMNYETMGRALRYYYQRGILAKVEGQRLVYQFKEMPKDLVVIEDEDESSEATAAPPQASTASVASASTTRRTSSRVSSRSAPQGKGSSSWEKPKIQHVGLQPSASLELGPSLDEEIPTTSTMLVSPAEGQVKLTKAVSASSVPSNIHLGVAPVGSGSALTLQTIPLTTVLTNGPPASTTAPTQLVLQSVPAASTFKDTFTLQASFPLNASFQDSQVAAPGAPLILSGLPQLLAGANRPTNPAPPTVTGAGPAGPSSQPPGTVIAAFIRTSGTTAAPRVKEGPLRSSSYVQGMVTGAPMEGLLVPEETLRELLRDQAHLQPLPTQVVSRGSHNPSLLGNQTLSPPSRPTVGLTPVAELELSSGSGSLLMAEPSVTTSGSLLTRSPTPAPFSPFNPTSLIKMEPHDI
Outline: as §1

[14] = target: T9, ETV2 (Homo sapiens, UniProt O00321 1-342)
T9 sequence: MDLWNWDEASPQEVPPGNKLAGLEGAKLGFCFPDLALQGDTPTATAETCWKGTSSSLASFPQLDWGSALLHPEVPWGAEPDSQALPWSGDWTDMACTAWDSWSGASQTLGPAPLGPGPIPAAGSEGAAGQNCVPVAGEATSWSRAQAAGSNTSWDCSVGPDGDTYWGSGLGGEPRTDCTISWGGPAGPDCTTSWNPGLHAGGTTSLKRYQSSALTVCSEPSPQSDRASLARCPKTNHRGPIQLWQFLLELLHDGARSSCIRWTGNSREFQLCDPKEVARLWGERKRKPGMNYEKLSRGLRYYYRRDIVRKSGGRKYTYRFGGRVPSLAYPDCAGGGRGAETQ
Outline: as §1

[15] = target: T10, ETV7 (Homo sapiens, UniProt Q9Y603 1-341)
T10 sequence: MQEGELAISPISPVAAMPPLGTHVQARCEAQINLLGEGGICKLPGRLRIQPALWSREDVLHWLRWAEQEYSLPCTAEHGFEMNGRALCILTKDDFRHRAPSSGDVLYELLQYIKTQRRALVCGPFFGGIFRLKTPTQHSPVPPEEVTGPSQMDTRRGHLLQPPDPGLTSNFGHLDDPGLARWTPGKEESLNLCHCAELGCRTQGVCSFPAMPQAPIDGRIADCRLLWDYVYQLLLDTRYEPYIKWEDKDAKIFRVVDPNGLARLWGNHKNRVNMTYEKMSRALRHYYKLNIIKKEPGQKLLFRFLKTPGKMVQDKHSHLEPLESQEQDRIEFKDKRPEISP
Outline: as §1

Q: How did the binding signal [1] turn out when TTGAAG was run?
A: Its binding signal is 1.06 fold enrichment (6-mer frequency, TF over GST control).

Q: What about the binding signal [2] of the same sequence?
A: Its binding signal is 1.02 fold enrichment (6-mer frequency, TF over GST control).

Q: And the binding signal [3]?
A: The binding signal was 1.09 fold enrichment (6-mer frequency, TF over GST control).

Q: What about the binding signal [4] of the same sequence?
A: The binding signal was 1.07 fold enrichment (6-mer frequency, TF over GST control).

Q: And the binding signal [5]?
A: Its binding signal is 1.03 fold enrichment (6-mer frequency, TF over GST control).

Q: And the binding signal [6]?
A: Its binding signal is 1.01 fold enrichment (6-mer frequency, TF over GST control).

Q: And the binding signal [7]?
A: Its binding signal is 1.01 fold enrichment (6-mer frequency, TF over GST control).

Q: And the binding signal [8]?
A: The binding signal was 1.03 fold enrichment (6-mer frequency, TF over GST control).

Q: What about the binding signal [9] of the same sequence?
A: Its binding signal is 1.02 fold enrichment (6-mer frequency, TF over GST control).

Q: With ATAGAC as the sequence, how does the binding signal [10] read?
A: The binding signal was 1.04 fold enrichment (6-mer frequency, TF over GST control).

Q: And the binding signal [11]?
A: Its binding signal is 1.03 fold enrichment (6-mer frequency, TF over GST control).

Q: What about the binding signal [12] of the same sequence?
A: Its binding signal is 1.02 fold enrichment (6-mer frequency, TF over GST control).

Q: And the binding signal [13]?
A: The binding signal was 1.01 fold enrichment (6-mer frequency, TF over GST control).

Q: And the binding signal [3]?
A: Its binding signal is 1.02 fold enrichment (6-mer frequency, TF over GST control).

Q: What about the binding signal [14] of the same sequence?
A: The binding signal was 1.08 fold enrichment (6-mer frequency, TF over GST control).

Q: And the binding signal [8]?
A: Its binding signal is 1.01 fold enrichment (6-mer frequency, TF over GST control).

Q: What about the binding signal [15] of the same sequence?
A: The binding signal was 1.1 fold enrichment (6-mer frequency, TF over GST control).

Q: What about the binding signal [9] of the same sequence?
A: The binding signal was 1.02 fold enrichment (6-mer frequency, TF over GST control).
